What all share (assay): DAPPL (digital affinity profiling via proximity ligation, sequencing); 10 mM Tris-HCl pH 7.5, 50 mM NaCl, 1 mM DTT, 4% glycerol, room temperature, 30 min; GST-TFs on glutathione beads, 16-mer random dsDNA library, 0.1% formaldehyde crosslink after washing; high values mean tight binding
For test [1], the target named is T1, FLI1 (Homo sapiens, UniProt Q01543 1-452).
T1 sequence: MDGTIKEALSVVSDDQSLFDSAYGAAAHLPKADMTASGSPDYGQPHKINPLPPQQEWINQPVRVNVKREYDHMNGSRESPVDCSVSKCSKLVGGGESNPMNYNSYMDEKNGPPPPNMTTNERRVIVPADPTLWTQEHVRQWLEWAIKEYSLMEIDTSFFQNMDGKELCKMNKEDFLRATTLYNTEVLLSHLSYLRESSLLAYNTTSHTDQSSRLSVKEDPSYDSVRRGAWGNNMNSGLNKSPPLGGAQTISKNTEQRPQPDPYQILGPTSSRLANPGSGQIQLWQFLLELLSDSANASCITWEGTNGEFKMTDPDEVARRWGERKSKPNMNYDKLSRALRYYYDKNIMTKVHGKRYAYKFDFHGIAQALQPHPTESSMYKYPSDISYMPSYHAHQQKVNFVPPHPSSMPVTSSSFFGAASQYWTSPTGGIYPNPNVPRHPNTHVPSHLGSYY
The conditions noted are these: protein: recombinant; tags: N-terminal GST; dsDNA, one strand shown. The procedure, abridged:
(§1)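 Binding signal is given per hexamer as its read frequency for a factor divided by its frequency in the tag-only sample. GST-fused human transcription factors were expressed in yeast, captured on glutathione beads, barcoded with DNA and pooled with that sample, then incubated with 200 nmole of a 16-mer random double-stranded DNA library in Tris/NaCl/DTT/glycerol buffer for 30 min at room temperature. The pools were then washed, crosslinked, proximity-ligated, amplified by PCR and sequenced on an Illumina NextSeq500.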

Test [2] concerns the target T2, ELK1 (Homo sapiens, UniProt P19419 1-428).
T2 sequence: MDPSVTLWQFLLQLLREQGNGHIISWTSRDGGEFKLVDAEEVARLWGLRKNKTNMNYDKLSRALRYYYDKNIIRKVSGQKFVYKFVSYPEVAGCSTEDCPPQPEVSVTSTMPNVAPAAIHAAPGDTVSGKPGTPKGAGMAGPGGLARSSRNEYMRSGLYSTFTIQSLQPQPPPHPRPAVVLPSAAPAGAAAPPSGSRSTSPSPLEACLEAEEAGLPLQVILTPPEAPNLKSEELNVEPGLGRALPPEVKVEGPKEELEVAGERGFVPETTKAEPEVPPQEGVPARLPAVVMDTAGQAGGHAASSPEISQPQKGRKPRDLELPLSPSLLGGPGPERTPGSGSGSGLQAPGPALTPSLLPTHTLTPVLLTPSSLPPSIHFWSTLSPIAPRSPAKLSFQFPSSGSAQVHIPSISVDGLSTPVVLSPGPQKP
The conditions noted are these: protein: recombinant; tags: N-terminal GST; dsDNA, one strand shown. The method in brief: as §1

Test [3] addresses T3, GABPA (Homo sapiens, UniProt Q06546 1-454).
T3 sequence: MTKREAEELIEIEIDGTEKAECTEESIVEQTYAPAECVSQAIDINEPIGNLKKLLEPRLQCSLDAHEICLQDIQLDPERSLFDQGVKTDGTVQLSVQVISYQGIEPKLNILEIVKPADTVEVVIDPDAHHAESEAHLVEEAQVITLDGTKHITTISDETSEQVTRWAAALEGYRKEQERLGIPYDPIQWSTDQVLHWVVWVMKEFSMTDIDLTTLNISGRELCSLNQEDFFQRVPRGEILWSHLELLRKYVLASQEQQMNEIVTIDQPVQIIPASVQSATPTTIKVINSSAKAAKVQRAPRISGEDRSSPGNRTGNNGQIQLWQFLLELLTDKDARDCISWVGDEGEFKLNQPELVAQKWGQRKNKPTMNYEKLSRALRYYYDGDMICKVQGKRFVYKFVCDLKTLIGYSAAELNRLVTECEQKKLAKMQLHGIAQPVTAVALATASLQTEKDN
The conditions noted are these: protein: recombinant; tags: N-terminal GST; dsDNA, one strand shown. The procedure, abridged: as §1

Test [4] concerns the target T4, ERG (Homo sapiens, UniProt P11308 1-479).
T4 sequence: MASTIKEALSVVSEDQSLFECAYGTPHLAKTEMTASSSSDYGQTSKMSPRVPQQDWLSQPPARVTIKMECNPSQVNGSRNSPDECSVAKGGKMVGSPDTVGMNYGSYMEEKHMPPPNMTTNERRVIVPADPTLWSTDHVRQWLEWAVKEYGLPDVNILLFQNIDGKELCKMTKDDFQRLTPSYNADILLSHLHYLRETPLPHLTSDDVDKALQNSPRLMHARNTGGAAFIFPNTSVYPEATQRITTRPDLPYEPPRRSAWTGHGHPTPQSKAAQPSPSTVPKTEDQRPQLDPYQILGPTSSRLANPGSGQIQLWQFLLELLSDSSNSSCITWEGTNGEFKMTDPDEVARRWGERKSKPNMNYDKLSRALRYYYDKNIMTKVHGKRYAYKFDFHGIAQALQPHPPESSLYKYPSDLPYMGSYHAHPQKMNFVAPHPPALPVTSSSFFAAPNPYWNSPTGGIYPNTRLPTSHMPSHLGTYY
The conditions noted are these: protein: recombinant; tags: N-terminal GST; dsDNA, one strand shown. The method in brief: as §1

For test [5], the target named is ELF1 (Homo sapiens, UniProt P32519 1-619). The settings on record: protein: recombinant; tags: N-terminal GST; dsDNA, one strand shown. The procedure, abridged: as §1
Test [6] addresses T5, EHF (Homo sapiens, UniProt Q9NZC4 1-300).
T5 sequence: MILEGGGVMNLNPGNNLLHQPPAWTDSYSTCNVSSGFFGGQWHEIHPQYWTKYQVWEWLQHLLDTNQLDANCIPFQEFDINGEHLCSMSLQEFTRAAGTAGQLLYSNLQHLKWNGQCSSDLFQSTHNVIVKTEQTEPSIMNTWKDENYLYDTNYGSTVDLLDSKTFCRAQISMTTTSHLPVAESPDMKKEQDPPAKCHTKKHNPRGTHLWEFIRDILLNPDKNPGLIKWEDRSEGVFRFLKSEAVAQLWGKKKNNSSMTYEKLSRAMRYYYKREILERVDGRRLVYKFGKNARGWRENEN
The conditions noted are these: protein: recombinant; tags: N-terminal GST; dsDNA, one strand shown. The method in brief: as §1

For test [7], the target named is SPI1 (Homo sapiens, UniProt P17947 1-270). The conditions noted are these: protein: recombinant; tags: N-terminal GST; dsDNA, one strand shown. The procedure, abridged: as §1
Test [8] concerns the target SPIB (Homo sapiens, UniProt Q01892 1-262). The conditions noted are these: protein: recombinant; tags: N-terminal GST; dsDNA, one strand shown. The method in brief: as §1
Test [9] addresses T6, ELK3 (Homo sapiens, UniProt P41970 1-407).
T6 sequence: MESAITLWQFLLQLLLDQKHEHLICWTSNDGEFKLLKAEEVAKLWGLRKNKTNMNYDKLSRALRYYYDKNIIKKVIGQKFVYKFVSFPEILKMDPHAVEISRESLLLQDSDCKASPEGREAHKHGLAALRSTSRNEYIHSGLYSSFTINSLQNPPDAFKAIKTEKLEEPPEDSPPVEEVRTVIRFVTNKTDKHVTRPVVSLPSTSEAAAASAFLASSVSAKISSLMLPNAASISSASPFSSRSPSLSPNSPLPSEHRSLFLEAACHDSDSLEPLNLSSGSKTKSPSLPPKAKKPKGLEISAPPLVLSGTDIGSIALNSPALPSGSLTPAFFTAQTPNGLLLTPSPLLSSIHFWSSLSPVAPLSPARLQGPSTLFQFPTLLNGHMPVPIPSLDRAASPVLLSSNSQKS
The settings on record: protein: recombinant; tags: N-terminal GST; dsDNA, one strand shown. The method in brief:
as §1

Test [10] deals with T7, FEV (Homo sapiens, UniProt Q99581 1-238).
T7 sequence: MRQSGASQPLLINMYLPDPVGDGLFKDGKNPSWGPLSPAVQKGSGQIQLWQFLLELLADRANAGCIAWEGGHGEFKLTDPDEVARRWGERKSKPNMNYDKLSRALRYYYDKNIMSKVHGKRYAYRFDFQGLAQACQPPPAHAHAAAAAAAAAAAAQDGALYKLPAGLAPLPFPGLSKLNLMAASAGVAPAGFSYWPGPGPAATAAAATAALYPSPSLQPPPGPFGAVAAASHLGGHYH
The conditions noted are these: protein: recombinant; tags: N-terminal GST; dsDNA, one strand shown. The procedure, abridged: as §1

Test [11] has as its target ETV5 (Homo sapiens, UniProt P41161 1-510). The settings on record: protein: recombinant; tags: N-terminal GST; dsDNA, one strand shown. The method in brief:
as §1

In test [12] the target is HSF1 (Homo sapiens, UniProt Q00613 1-529). The settings on record: protein: recombinant; tags: N-terminal GST; chain copies: 3; dsDNA, one strand shown. The procedure, abridged: as §1
The target of test [13] is T8, SPIC (Homo sapiens, UniProt Q8N5J4 1-248).
T8 sequence: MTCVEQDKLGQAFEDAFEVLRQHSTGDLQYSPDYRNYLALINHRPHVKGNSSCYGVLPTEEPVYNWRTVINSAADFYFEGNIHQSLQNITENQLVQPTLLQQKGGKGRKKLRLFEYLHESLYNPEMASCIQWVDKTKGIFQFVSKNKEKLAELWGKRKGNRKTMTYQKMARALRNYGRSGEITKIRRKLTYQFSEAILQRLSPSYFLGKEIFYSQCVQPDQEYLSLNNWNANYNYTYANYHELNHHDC
The conditions noted are these: protein: recombinant; tags: N-terminal GST; dsDNA, one strand shown. The method in brief: as §1

The target of test [14] is ELF4 (Homo sapiens, UniProt Q99607 1-663). The conditions noted are these: protein: recombinant; tags: N-terminal GST; dsDNA, one strand shown. The method in brief:
as §1

Test [15] concerns the target T9, ELK4 (Homo sapiens, UniProt P28324-2 1-405).
T9 sequence: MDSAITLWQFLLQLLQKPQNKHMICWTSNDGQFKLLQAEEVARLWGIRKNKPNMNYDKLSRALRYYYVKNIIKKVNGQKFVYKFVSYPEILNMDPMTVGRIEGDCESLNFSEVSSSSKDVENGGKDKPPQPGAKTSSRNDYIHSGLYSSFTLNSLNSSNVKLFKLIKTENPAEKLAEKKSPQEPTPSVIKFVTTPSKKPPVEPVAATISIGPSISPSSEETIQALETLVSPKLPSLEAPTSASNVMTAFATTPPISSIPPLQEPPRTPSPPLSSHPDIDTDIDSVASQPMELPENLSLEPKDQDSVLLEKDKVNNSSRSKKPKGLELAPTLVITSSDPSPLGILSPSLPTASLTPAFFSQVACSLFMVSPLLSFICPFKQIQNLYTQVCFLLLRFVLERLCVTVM
The conditions noted are these: protein: recombinant; tags: N-terminal GST; dsDNA, one strand shown. The procedure, abridged:
as §1

For test [16], the target named is T10, ETV2 (Homo sapiens, UniProt O00321 1-342).
T10 sequence: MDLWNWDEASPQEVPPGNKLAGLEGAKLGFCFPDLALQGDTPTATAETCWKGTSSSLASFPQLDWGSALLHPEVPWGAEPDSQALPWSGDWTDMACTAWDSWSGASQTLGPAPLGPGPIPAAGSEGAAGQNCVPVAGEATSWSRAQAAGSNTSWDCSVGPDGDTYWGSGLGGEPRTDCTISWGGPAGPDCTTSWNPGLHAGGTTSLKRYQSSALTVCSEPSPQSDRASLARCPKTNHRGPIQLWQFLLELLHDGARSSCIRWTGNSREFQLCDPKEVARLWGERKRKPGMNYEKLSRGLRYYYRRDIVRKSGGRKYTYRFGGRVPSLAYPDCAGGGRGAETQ
The conditions noted are these: protein: recombinant; tags: N-terminal GST; dsDNA, one strand shown. The procedure, abridged: as §1

Test [17] concerns the target T11, ELF3 (Homo sapiens, UniProt P78545 1-371).
T11 sequence: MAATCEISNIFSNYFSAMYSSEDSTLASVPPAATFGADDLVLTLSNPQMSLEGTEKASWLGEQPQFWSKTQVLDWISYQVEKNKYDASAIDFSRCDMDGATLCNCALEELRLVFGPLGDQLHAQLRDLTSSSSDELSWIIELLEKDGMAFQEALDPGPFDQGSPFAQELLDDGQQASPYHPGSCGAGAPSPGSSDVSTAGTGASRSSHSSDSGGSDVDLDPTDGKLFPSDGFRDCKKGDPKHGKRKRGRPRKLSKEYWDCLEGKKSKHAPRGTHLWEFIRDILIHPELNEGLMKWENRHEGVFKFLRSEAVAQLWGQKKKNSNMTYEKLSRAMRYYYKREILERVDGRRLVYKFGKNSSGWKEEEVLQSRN
The settings on record: protein: recombinant; tags: N-terminal GST; dsDNA, one strand shown. The method in brief:
as §1

The target in test [18] is CRX (Homo sapiens, UniProt O43186 1-299). The conditions noted are these: protein: recombinant; tags: N-terminal GST; dsDNA, one strand shown. The method in brief: as §1
Test [19] deals with ETV1 (Homo sapiens, UniProt P50549 1-477). The conditions noted are these: protein: recombinant; tags: N-terminal GST; dsDNA, one strand shown. The method in brief: as §1
ETV1, sequence (P50549 whole entry): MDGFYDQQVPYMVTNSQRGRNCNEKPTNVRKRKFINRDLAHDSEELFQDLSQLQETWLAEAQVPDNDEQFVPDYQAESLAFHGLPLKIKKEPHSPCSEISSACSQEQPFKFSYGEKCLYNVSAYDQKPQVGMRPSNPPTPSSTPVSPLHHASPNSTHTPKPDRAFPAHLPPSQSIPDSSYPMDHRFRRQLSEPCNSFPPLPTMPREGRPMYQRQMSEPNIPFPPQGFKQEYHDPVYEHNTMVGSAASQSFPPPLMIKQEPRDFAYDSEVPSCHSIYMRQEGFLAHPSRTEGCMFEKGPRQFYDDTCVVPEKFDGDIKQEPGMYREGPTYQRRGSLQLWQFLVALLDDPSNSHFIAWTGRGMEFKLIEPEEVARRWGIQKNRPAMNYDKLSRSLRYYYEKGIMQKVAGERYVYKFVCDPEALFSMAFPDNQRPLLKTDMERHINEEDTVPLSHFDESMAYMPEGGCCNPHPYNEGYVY

HSF1, sequence (Q00613 whole entry): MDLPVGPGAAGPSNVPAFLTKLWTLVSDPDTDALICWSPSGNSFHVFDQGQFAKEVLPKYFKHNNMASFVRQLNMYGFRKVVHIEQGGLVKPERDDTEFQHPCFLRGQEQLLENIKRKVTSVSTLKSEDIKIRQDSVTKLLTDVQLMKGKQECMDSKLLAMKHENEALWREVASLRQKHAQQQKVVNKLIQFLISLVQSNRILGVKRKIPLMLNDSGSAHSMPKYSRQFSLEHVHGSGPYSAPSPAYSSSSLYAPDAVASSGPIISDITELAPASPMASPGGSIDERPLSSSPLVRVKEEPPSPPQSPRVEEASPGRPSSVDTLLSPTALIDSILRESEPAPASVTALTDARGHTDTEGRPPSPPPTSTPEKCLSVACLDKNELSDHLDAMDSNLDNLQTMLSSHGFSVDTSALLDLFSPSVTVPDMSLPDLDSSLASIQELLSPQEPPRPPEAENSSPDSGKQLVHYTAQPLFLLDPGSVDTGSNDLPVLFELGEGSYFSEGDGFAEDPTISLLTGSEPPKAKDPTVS
CRX, sequence (O43186 whole entry): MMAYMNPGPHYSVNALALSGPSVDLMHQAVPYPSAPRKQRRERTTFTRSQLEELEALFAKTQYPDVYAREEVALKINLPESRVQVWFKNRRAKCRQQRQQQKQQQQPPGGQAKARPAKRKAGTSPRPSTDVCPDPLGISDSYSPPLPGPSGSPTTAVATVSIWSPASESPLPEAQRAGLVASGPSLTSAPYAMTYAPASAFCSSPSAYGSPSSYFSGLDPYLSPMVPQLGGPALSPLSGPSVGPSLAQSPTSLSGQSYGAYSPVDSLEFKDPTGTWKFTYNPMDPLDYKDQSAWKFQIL
SPIB, sequence (Q01892 whole entry): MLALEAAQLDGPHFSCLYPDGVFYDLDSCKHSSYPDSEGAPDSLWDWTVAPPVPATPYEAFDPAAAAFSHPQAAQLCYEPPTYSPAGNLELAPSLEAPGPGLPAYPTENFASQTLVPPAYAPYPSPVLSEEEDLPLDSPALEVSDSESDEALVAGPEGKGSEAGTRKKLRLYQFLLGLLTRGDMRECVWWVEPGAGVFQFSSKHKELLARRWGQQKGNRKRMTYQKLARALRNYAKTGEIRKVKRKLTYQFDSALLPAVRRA
ETV5, sequence (P41161 whole entry): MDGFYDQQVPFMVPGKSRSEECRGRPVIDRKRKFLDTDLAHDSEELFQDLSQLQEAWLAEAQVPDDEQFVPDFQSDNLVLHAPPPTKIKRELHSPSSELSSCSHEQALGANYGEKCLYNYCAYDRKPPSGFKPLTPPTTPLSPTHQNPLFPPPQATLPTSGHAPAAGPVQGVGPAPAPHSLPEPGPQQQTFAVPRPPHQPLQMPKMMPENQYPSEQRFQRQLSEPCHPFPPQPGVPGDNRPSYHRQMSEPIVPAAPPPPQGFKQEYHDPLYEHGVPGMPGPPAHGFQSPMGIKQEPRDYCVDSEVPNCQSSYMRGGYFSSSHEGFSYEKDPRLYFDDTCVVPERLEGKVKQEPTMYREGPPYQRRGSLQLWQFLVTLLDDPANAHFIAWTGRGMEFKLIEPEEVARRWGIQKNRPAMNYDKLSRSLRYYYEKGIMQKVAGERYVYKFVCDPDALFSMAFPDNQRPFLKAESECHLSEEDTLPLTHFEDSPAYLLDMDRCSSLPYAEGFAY
ELF1, sequence (P32519 whole entry): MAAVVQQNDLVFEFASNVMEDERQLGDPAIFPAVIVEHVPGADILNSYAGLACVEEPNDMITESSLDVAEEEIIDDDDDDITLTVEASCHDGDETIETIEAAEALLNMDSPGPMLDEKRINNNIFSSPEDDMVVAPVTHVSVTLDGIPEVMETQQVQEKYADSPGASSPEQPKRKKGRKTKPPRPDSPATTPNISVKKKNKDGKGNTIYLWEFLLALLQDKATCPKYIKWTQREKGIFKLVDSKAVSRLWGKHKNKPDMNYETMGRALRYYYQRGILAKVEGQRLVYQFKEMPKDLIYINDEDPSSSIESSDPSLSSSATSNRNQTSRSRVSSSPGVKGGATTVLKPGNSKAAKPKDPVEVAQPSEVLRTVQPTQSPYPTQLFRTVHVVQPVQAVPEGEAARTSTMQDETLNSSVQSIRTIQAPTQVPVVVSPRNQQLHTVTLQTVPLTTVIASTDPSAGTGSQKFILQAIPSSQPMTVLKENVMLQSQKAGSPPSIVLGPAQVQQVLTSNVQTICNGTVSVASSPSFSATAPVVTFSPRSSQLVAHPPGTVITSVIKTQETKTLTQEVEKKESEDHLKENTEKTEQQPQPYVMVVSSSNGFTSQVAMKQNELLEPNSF
ELF4, sequence (Q99607 whole entry): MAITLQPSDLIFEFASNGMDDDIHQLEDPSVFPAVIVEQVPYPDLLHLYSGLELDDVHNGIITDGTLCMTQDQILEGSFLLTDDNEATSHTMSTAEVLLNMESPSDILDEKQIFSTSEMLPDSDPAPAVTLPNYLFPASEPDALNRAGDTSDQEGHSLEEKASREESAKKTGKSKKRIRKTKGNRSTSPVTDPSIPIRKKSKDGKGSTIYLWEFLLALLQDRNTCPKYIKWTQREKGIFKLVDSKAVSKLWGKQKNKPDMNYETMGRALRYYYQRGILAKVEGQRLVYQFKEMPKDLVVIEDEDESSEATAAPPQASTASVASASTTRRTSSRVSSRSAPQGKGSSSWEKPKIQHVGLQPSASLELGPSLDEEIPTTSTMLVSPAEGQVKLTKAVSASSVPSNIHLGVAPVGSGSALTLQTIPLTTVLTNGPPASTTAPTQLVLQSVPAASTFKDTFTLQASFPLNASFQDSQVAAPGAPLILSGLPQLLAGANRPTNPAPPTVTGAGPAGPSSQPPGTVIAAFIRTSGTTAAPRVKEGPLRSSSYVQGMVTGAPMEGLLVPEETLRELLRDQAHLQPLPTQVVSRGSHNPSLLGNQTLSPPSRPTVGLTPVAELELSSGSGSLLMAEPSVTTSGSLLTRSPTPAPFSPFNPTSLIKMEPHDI

With CGACTT, the binding signal was 1.84 fold enrichment (6-mer frequency, TF over GST control) in test [1]; 1.85 fold enrichment (6-mer frequency, TF over GST control) in [2]; 1.58 fold enrichment (6-mer frequency, TF over GST control) in [3]; 1.84 fold enrichment (6-mer frequency, TF over GST control) in test [4]; 1.69 fold enrichment (6-mer frequency, TF over GST control) in [5]; 1.8 fold enrichment (6-mer frequency, TF over GST control) in test [6]. Besides, the binding signal is 1.9 fold enrichment (6-mer frequency, TF over GST control) in test [7]; 1.79 fold enrichment (6-mer frequency, TF over GST control) in test [8]; 1.94 fold enrichment (6-mer frequency, TF over GST control) in [9]; 2 fold enrichment (6-mer frequency, TF over GST control) in [10]; 1.65 fold enrichment (6-mer frequency, TF over GST control) in [11]; 1.57 fold enrichment (6-mer frequency, TF over GST control) in test [12]. Besides, the binding signal in test [13] is 1.65 fold enrichment (6-mer frequency, TF over GST control); in test [14], 1.69 fold enrichment (6-mer frequency, TF over GST control); in test [15], 1.97 fold enrichment (6-mer frequency, TF over GST control); in test [16], 1.72 fold enrichment (6-mer frequency, TF over GST control); in [17], 1.7 fold enrichment (6-mer frequency, TF over GST control); in test [18], 1.74 fold enrichment (6-mer frequency, TF over GST control). In test [19], the binding signal is 1.72 fold enrichment (6-mer frequency, TF over GST control).

For the origin of these results see paper PMC7862700, “An all-to-all approach to the identification of sequence-specific readers for epigenetic DNA modifications on cytosine”.
